Where “and” joins values, the source holds several entries; their conditions need not be identical. Equal entries are not always repeated. Results filed as inconclusive are left out. Calls of active or inactive are those of the source. Unless noted, calls come from the whole dose curve; as a rule, active = well fitted curve in the direction sought with a large enough effect; inconclusive = small, poorly fitted or top-dose-only effect, or another doubt; inactive = no such curve, though single readings can be large; an effect the other way counts as inactive or inconclusive.
Tests used:
[1] = biological target: Cellular tumor antigen p53 (Homo sapiens) (UniProt P04637); test: Primary qHTS for small molecule compounds that upregulate eGFP-tagged delta133p53alpha (in N-terminal) cells. (AID 2060322); conditions: NCI-H358 eGFP-delta133p53alpha fluorescence, 24 h; activation: active compounds read high;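 note: series mostly up to about 56 µM; 0% = DMSO vehicle and 100% = reference activator; nearly all actives have a fitted effect of over 75% in size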
Method in brief: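 NCI-H358 cells pre-induced 24 h with 10 ng/ml doxycycline to express N-terminal eGFP-delta133p53alpha, then dosed 24 h at 37C without doxycycline; fixed, Hoechst-stained, GFP intensity by laser scanning cytometry, normalized to DMSO (0%) and 57.5 uM 5-azacytidine (100%).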

[2] = biological target: Cellular tumor antigen p53 (Homo sapiens) (UniProt P04637); test: Primary qHTS for small molecule compounds that upregulate eGFP-tagged delta133p53alpha (in C-terminal) cells. (AID 2060324);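 note: 0% = DMSO wells and 100% = 57.5 µM 5-azacytidine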
Method in brief: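 NCI-H358 cells pre-induced 24 h with 100 ng/ml doxycycline to express delta133p53alpha-eGFP, then dosed in doxycycline-free medium for 24 h at 37C. Fixed, Hoechst-stained; GFP intensity by laser scanning cytometry, normalized to DMSO wells.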

[3] = biological target: Aldehyde dehydrogenase, mitochondrial (Homo sapiens) (UniProt P05091); test: qHTS for Inhibitors of the Aldehyde Dehydrogenase Family (ALDH2) Validation screens (AID 2061302; active = well fitted inhibition curve with a large enough effect; title and protocol of this record describe different tests;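 note: plate controls were DMSO vehicle for no effect and maximal DPI positive control response for full effect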)
[4] = biological target: Retinaldehyde dehydrogenase 3 (Homo sapiens) (UniProt P47895); test: qHTS for Inhibitors of the Aldehyde Dehydrogenase Family (ALDH1A3) Validation screen (AID 2061312); note: % is set by controls: 0 for no effect and ±100 for the full control effect; nearly all actives have a fitted effect of over 45% in size

Sequence of Cellular tumor antigen p53 (Homo sapiens) (P04637 whole entry, looked up): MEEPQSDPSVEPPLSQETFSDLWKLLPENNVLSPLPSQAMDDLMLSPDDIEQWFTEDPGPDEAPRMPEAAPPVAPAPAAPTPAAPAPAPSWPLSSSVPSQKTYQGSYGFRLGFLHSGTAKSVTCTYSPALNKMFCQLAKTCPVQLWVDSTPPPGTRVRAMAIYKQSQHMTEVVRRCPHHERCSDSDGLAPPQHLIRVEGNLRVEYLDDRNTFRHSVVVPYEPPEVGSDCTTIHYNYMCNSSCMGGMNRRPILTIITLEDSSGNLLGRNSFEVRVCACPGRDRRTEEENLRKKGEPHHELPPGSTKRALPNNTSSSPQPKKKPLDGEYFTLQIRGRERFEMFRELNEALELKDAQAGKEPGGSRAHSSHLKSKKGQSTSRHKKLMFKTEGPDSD

NCCCC(=O)O
inactive: activation [1] -3.84% | Potency [2] | Potency [3] | Potency [4]

CCCc1c(-c2ccc(O)cc2)nn(-c2ccc(O)cc2)c1-c1ccc(O)cc1
inactive: activation [1] -36.4% | Potency [2] | Potency [3] | Potency [4]

Cc1ccc(=O)n(-c2ccccc2)c1
inactive: activation [1] 1.01% | Potency [2] | Potency [3] | Potency [4]

C[N+](C)(C)CC=O
inactive: activation [1] -21.7% | Potency [2] | Potency [3] | Potency [4]

O=C(O)C1=CCNCC1
inactive: activation [1] -0.576% | Potency [2] | Potency [3] | Potency [4]

Nn1nnc2ccccc21
inactive: activation [1] 15.1% | Potency [2] | Potency [3] | Potency [4]

NCCCCN=C(N)N
inactive: activation [1] -3.8% | Potency [2] | Potency [3] | Potency [4]

CCCCCCC/C=C\CCCCCCCCC(=O)O
inactive: activation [1] -38.4% | Potency [2] | Potency [3] | Potency [4]

NC(=Nc1ccccc1)NC(=O)c1nc(Cl)c(N)nc1N
inactive: activation [1] -28.9% | Potency [2] | Potency [3] | Potency [4]

CCc1ccc2c(-c3cccc(Cl)c3)nc(=O)n(CC)c2n1
inactive: activation [1] -40.5% | Potency [2] | Potency [3] | Potency [4]

NC(N)=NC(=O)c1nc(Cl)c(N2CCCCCC2)nc1N
inactive: activation [1] -39.1% | Potency [2] | Potency [3] | Potency [4]

CC(C)C(=O)c1c(C(C)C)nn2ccccc12
inactive: activation [1] -13.4% and -31.4% | Potency [2] | Potency [3] | Potency [4]

Cc1nc2c(OCc3ccccc3)cccn2c1CC#N
inactive: activation [1] 7.44% | Potency [2] | Potency [3] | Potency [4]

CCCC(=O)NCCc1c2n(c3ccc(OC)cc13)CCCc1ccccc1-2
inactive: activation [1] -45.5% | Potency [2] | Potency [3] | Potency [4]

— PubChem BioAssay (NCATS)
